Hit rate of the full screen: of about 310,000 compounds, about 14,000 (4.5%) showed an effect of 50% or more. The effect is printed as a negative number. Many of the other results were omitted from the sample, so strong results are more common in it than they were.
These compounds were tested against human ether-à-go-go-related gene (hERG) potassium channel (human, UniProt Q12809) (assay: primary screen, population patch clamp on CHO cells stably expressing hERG; higher = less effect of the substance).
Chain of human ether-à-go-go-related gene (hERG) potassium channel (Q12809 whole entry, looked up): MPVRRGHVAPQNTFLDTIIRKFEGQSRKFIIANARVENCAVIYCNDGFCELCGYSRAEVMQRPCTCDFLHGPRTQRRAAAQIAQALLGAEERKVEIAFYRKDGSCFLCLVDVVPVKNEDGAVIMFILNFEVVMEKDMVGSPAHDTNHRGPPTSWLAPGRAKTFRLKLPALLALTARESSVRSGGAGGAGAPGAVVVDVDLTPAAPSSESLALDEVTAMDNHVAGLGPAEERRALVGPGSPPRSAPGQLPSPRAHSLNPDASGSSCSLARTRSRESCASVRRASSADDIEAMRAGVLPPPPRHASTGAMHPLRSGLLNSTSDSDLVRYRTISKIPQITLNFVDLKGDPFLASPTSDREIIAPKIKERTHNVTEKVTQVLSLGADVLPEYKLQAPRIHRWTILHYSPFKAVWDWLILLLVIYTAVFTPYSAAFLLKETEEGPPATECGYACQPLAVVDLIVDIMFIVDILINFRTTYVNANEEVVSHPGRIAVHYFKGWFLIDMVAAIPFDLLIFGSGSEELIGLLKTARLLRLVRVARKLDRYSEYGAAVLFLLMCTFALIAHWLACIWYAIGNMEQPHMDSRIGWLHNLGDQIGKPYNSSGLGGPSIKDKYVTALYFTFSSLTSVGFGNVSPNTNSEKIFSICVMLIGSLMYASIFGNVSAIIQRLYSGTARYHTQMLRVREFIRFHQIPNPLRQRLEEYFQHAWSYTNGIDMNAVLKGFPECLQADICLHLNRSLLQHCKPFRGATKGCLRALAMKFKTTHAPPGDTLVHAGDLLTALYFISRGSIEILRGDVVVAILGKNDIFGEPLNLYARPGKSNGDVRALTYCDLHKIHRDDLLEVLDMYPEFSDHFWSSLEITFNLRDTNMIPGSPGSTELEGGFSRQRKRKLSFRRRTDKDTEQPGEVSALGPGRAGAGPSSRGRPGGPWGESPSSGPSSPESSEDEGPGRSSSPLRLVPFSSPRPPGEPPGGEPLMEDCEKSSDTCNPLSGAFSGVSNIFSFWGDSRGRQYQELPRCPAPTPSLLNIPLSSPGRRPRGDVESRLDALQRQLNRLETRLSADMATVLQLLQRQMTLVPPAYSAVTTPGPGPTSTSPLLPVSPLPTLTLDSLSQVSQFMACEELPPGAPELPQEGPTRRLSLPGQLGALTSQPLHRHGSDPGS
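Also: peak tail current of the secondary pulse compared with the same well before compound.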

Row | SMILES | hERG current change (%, negative = inhibition) at 10uM [%]
1 | O=C(COc1ccc(Br)cc1Cl)N1CCN(c2ncccn2)CC1 | -49.7
2 | CC1CCCC(C)N1CC(O)COc1ccc(Cl)cc1 (stereo not drawn) | -65
3 | O=C(N/C(=C\c1ccc([N+](=O)[O-])cc1)C(=O)N1CCCCC1)c1ccccc1 | -76.9
4 | Cc1cc(NC(=O)CSc2nnc(-c3ccncc3)n2C)n(-c2ccccc2)n1 | -21.9
5 | O=C(CNC(=O)c1ccc(Cl)cc1)c1ccccc1 | -9.6
6 | CCCCNC(=O)c1cn(C)c2ccc(S(=O)(=O)N3CC(C)CC(C)C3)cc2c1=O (stereo not drawn) | 1.55
7 | COCCNC(=S)N/N=C(\C)CCc1ccc2c(c1)OCO2 | -11.6
8 | Cl.OCCN(CCO)CC(O)CN1c2ccccc2Sc2ccccc21 (stereo not drawn) | -12.9
9 | COc1cc(O)oc1C=Nc1ccccc1 | -18.3
10 | CCC/C(=N\NC(=O)C1CC1)c1ccccc1 | -2.21
11 | Br.COC(=O)c1ccc(CN2CCSC2=N)cc1 | 6.85
12 | C/C(N)=C(/C#N)C(=O)CSc1nn(-c2ccc(Cl)cc2)c(=S)s1 | 12.9
13 | O=C(Cc1cccs1)N1CCN(c2ccc([N+](=O)[O-])cc2)CC1 | -66.1
14 | Cc1onc(COc2ccccc2O)c1Br | 11.2
15 | COc1cccc(-c2nc(C(=O)NCC3CCCO3)cc3c2[nH]c2ccccc23)c1 (stereo not drawn) | -26.4
16 | c1ccc(-c2nnc(CSc3nnc(-c4ccncc4)n3Cc3ccco3)o2)cc1 | -29.8
17 | O=C(CCCN1C(=O)C2CC=CCC2C1=O)Nc1ccccc1F (stereo not drawn) | 1.61
18 | CC(C)(CO)CN1CCC(n2nccc2NC(=O)C2CCCC2)CC1 | 11.4
19 | CCOC(=O)C1CCN(C(=O)c2cc3c(C)cc(C)cc3[nH]2)CC1 | -15.2
20 | COC(=O)C1=C(C)N(c2cccc(Cl)c2)C(=O)C1 | 9.01
21 | C/C(=N/NC(=O)c1cc(-c2ccccc2)nc2c(Cl)cccc12)c1cccnc1 | 26.1
22 | COC(=O)c1ccc(CN2CCN(CCC(C)C)C(CCO)C2)cc1 (stereo not drawn) | -25.7
23 | O=[N+]([O-])c1ccc(N2CCN(CC3CCCCC3)CC2)cc1 | -63

Row | SMILES | hERG current change (%, negative = inhibition) at 10uM [%]
24 | CCOc1cc(CNCCN(C)C)c(Cl)cc1OCC(=O)NCCc1ccccc1.Cl | -10.8
25 | COc1ccc(-c2ccc(SCc3cccnc3)nn2)cc1OC | 29
26 | CCN(CC(=O)NC(C)(C)C)C(=O)c1ccc(Br)cc1 | 2.64
27 | CC1(c2cccc(Br)c2)NC(=O)N(CC(=O)Nc2ccc3c(c2)OCO3)C1=O (stereo not drawn) | -12.5
28 | COc1ccc(S(=O)(=O)Cc2ccc(C(=O)N3CCN(c4ccccc4F)CC3)o2)cc1 | -52.8
29 | CSc1ccccc1OCc1cc(C(=O)N2CCN(C3CCCC3)C(=O)C2)no1 | -34.8
30 | CCOc1cc(N2CCOCC2)c(OCC)cc1NC(=O)CN1CCc2ccccc2C1 | 2.76
31 | CCc1nc2c(sc3nc4c(cc32)COC(C)(C)C4)c(=O)n1CCN(CC)CC | -38.1
32 | COc1cc(CN2CCCC(CO)(Cc3cccc(Cl)c3)C2)cc2c1OCO2 (stereo not drawn) | -68.1
33 | CCC(C)(C)n1nnnc1C(c1cccs1)N1CCCCC1 (stereo not drawn) | -19.4
34 | Cc1ccc(S(=O)(=O)N(CC(=O)N2CCC(C)CC2)c2cccc(C)c2)cc1 | -55.1
35 | O=C(CCC1CCCCC1)NNC(=O)NC12CC3CC(CC(C3)C1)C2 | 13.2
36 | CC1(CCc2ccccc2)NC(=O)N(Cc2nnc(-c3ccccc3Br)o2)C1=O (stereo not drawn) | -26
37 | COC(=O)CCCC(=O)N1CCCC(N(C)CCc2ccccc2)C1 (stereo not drawn) | -40.6
38 | CC(Oc1coc(CN2CCN(C(=O)c3ccco3)CC2)cc1=O)c1ccccc1 (stereo not drawn) | 11.5
39 | CSc1cccc(CN2CCN(Cc3ccc(F)c(F)c3)C(CCO)C2)c1 (stereo not drawn) | -69.5
40 | CC(C)(C)CN1CCN(Cc2cc3ccccc3[nH]2)CC1CCO (stereo not drawn) | -8.03
41 | CCOc1ccc(N(CC(=O)NC2CCCCC2)C(=O)CCCC(=O)Nc2ccccn2)cc1 | -0.443
42 | CN(C)CCNC(=O)Cn1ccc2cc(S(=O)(=O)N3CCCCCC3)ccc21 | -25.4
43 | COc1ccc(NC(=O)CN2CCN(S(=O)(=O)c3ccc(Br)cc3)CC2)c(OC)c1 | 19.8
44 | CSc1ncccc1C(=O)OCC(=O)c1ccccc1 | 35
45 | CC(=O)Nc1ccc(CN2CCCC(CCC(=O)NCc3ccccc3F)C2)cc1 (stereo not drawn) | -8.19

Reference: paper PMC4336329 (PLoS ONE, 2015)
